# According to PubChem BioAssay (EPA / NIEHS):
# Calls of active or inactive are those of the source. How the source made its calls: active means hit-call score of the fitted dose curve at least 0.9, where 1 is the maximum; inactive means score below 0.9.
# Read-out: Glutathione S-Transferase (GSTA2), GSTA2 (gene 2939)
# Assay: LTEA_HepaRG_GSTA2: Life Technologies and Expression Analysis (LTEA) Assay for Glutathione S-Transferase (GSTA2) using HepaRG (AID 2283497)
# Details: mRNA level, 48 h; actives raise or lower the signal
# Experimental: LTEA_HepaRG is a cell based, multiplexed-readout assay that uses HepaRG, a human liver cell line, with measurements taken at 48 hours after chemical dosing on a 96-well plate.LTEA_HepaRG_GSTA2 is one of 102 assay component(s) measured in the LTEA HepaRG cell culture assay. It is a marker of Oxidative Stress.Data from the assay component LTEA_HepaRG_GSTA2 was analyzed into 1 endpoint. This assay endpoint, LTEA_HepaRG_GSTA2, was analyzed with bidirectional fitting relative to DMSO as the negative control and baseline of activity. Using a type of inducible reporter, measures of mRNA induction for gain or loss-of-signal activity can be used to understand regulation of transcription factor activity. To generalize the intended target to other relatable targets, this assay endpoint is annotated to the transferase intended target family, where the subfamily is alkyl and aryl transferase.
# A total of 1060 chemcials from the ToxCast library were tested in eight-point concentration-response experiments. Cell culture and cytotoxicity assays were conducted at Thermo Fisher Scientific's Custom Services facility (Madison, WI). A single lot of human HepaRG cells (Thermo Fisher Scientific, Frederick, MD) was used for the cell culture experiments. 96-well format collagen type I coated plates of human HepaRG cells were prepared using established methods. Briefly, cryopreserved HepaRG cells were thawed, plated at a density of approximately 100,000 cells/well in HepaRG Thaw, Plate, and General Purpose media (HPRG770, Thermo Fisher Scientific), and incubated for 48 hours. 0.5% DMSO was selected as vehicle control to balance the requisite need of DMSO in HepaRG cultures to maintain differentiation (for example, baseline metabolism, proportions of hepatocytes vs. cholangiocytes), while enabling further hepatic receptor pathway activation (for example, PXR and CAR) in response to chemical exposure. 48 hours after plating, the culture medium was replaced with HepaRG Serum-Free Incudtion Media. Cells were exposed to each test chemical in duplicate and maintained in CO2 incubators for another 48 hours. Chemical plates were thawed to room temperature and 200x concentrations of treatment groups were prepared. 8-point conentration-reponse curves were made with the highest exposure at 100 uM, followed by half-log dilutions, all in 0.5% DMSO. Each test plate contained variouse controls, induction positive controls (1mM phenobarbital), cytotoxicity positive controls ([…] aflatoxin B1), vehicle controls (0.5% DMSO), and total lysis controls (0.5% DMSO). Cell morphology images were taken using an Essen IncuCyte FLR automated microscope, with six 96-well plates imaged in about 24 minutes. Images were captured and exported and JPEG files. Spent culture media was transfered to black-well plates for the LDH assay, and remaining media was sorted at -80 C for later use. Cells were treated with RLT buffer and frozen until shipped for gene expression analysis. Total RNA was isolated from the cell suspension in 75 uL of Buffer RLT (Qiagen, Germantown, MD 20874) by Quintiles/Expression Analysis (Durham, NC) using a custom isolation procedure. Total RNA from each plate well was transferred to a preamplification plate. Fluidigm's 96.96 Dynamic ArrayTM (Fluidigm, Amsterdam, the Netherlands) technology was used for gene expression analyses by quantitative reverse transcription polymerase chain reaction (qRT-PCR, performed by Quintiles/Expression Analysis, Durham, NC)89. Standard TaqManTM Assays (Applied Biosystems/ThermoFisher Scientific, Foster City, CA) were used to assess the expression of 93 genes selected based on their selectivity and sensitivity to important hepatic receptors known to be modulated by environmental chemicals; importance in human hepatocyte functionality; and hepatotoxicity. […]
SMILES,outcome,AC50
NC1CCCCC1,inactive,–
O=C1c2c(O)cccc2Cc2cccc(O)c21,inactive,–
CCCC[C@H]1CN(CC2CCOCC2)C(=O)OC12CCN(C1(C)CCN(C(=O)c3c(C)ncnc3C)CC1)CC2,inactive,–
OCC(CO)n1cnc(-c2ccc(F)cc2)c1-c1ccnc(Oc2ccccc2)n1,inactive,–
O=C(N[C@@H](c1ccccc1)[C@@H]1CCCCN1)c1cccc(C(F)(F)F)c1Cl,–,76.6 µM (active)
CCCCCCCCCC[N+](C)(C)[O-],inactive,–
CCCCCCCC(=O)OC,inactive,–
CC(C)(O)c1ccc(CNC(=O)c2cccnc2Oc2ccc(F)cc2)cc1,inactive,–
CCCCCCC(CCCCCCCCCCC(=O)OCC(COC(C)=O)OC(C)=O)OC(C)=O (stereo not given),inactive,–
CC(C)COC(=O)CCCCC(=O)OCC(C)C,inactive,–
OCC(O)CO,inactive,–
C=CCCCCCCCCCCCC,inactive,–
O=C(O)c1cccnc1,inactive,–
CN(C)C(=O)NC1(c2ccccc2)CCN(CCC[C@]2(c3ccc(Cl)c(Cl)c3)CCCN(C(=O)c3ccccc3)C2)CC1,–,20.3 µM (active)
CC(=O)[C@@]1(O)CC[C@H]2[C@@H]3CCC4=CC(=O)CC[C@]4(C)[C@H]3CC[C@@]21C,inactive,–
C/C=C/C=C/C(=O)O,inactive,–
COC(=O)CCCC(=O)OC,inactive,–
CCCCCCC(C=O)=Cc1ccccc1,inactive,–
O=C(O)CC(O)(CC(=O)O)C(=O)O,inactive,–
CC(=O)CC(c1ccccc1)c1c(O)c2ccccc2oc1=O (stereo not given),inactive,–

SMILES,outcome,AC50
S=c1[nH]c2ccccc2s1,inactive,–
CC1=C(C)S(=O)(=O)CCS1(=O)=O,–,90.3 µM (active)
O=Cc1ccccc1C=O,inactive,–
CN(C)C(=O)NC1(c2ccccc2)CCN(CC[C@@]2(c3ccc(F)c(F)c3)CN(C(=O)c3ccccc3)CCO2)CC1,inactive,–
CCCCOC(=O)CCCCC(=O)OCCCC,inactive,–
CCc1cc(C2=C(C(=O)O)N(c3ccccc3C(F)(F)F)S(=O)(=O)c3ccccc32)cc2c1OCO2,–,78.8 µM (active)
CCCCCCCCCCCCCCOS(=O)(=O)O,inactive,–
NC=O,inactive,–
CC(COCC(C)OC(=O)c1ccccc1)OC(=O)c1ccccc1 (stereo not given),inactive,–
N[C@@H](Cc1c[nH]c2ccccc12)C(=O)O,inactive,–
CC1(C)C(=O)NC(=O)N1CO,inactive,–
COc1ccc(OC(F)(F)F)cc1CN[C@H]1CCCN[C@H]1c1ccccc1,–,5.08 µM (active)
CCCCC(CC)COC(=O)CCCCCCCC(=O)OCC(CC)CCCC (stereo not given),inactive,–
C=CCc1ccc(OC)c(OC)c1,inactive,–
O=C1OC(c2ccc(O)cc2)(c2ccc(O)cc2)c2ccccc21,–,78.5 µM (active)
Cc1ccc(-c2cc(C(F)(F)F)nn2-c2ccc(S(N)(=O)=O)cc2)cc1,–,82.1 µM (active)
NCCOCCOCCN,inactive,–
CCc1nc(N)nc(N)c1-c1ccc(Cl)cc1,–,41.8 µM (active)
CO[C@@H]1COCC[C@@H]1N[C@@H]1CC[C@@](C(=O)N2CCc3ncc(C(F)(F)F)cc3C2)(C(C)C)C1,inactive,–
CC(=O)OCC(COC(C)=O)OC(C)=O,inactive,–
